# Results reported in paper PMC4552634, “A New Set of Chemical Starting Points with Plasmodium falciparum Transmission-Blocking Potential for Antimalarial Drug Discovery” (PLoS ONE, 2015).
# Among all 13,000 compounds or so, about 3,200 (25%) showed an effect of 50% or more. Some of the results follow.
# Tested on: P. falciparum stage V gametocytes
# Parameters: BacTiter-Glo ATP luminescence viability of purified stage V gametocytes in 384-well plates, per cent inhibition versus DMSO
# Settings: 48 h, 5 µM; inhibitor
row,SMILES,% Inhibition [%]
1,O=C(NNC(=O)c1ccc(CCN2CCC(c3nc(COCC(F)(F)F)c(-c4ccc(F)cc4)o3)CC2)cc1)Nc1ccc(Oc2ccccc2)cc1 [TCMDC-131906],-12.54
2,O=C(/C=C/c1ccc(Cl)c(Cl)c1)N1CCC(CN2CCC(c3c[nH]c4cnccc34)CC2)CC1 [TCMDC-140135],46.53
3,COc1ccc(-c2ccc(NC(=O)c3cccc(Cl)c3)cc2)cc1CN1CCC(O)CC1 [TCMDC-133334],46.17
4,CCSc1ccccc1CON1C(N)=NC(N)=NC1(C)C [TCMDC-131324],26.32
5,O=C1C(c2ccccc2)=C(Nc2ccc([N+](=O)[O-])cc2)c2ccccc21 [TCMDC-125490],10.18
6,N#Cc1ccc(NC(=NCc2cccnc2)Nc2ccc(-c3ccccc3)cc2)c(O)c1 [TCMDC-140208],-10.63
7,CCOc1ccccc1CNc1nccc(NCCc2cn(C)c3ccccc23)n1 [TCMDC-135123],47.81
8,CC(C)Oc1cccc(-c2ccc(C(=O)NCC3CCCN(Cc4cccc(C(F)(F)F)c4)C3)s2)c1 (stereo not drawn) [TCMDC-134362],86.43
9,CC(Cc1ccc(OCCCCOc2ccccc2)cc1)NCCc1ccccc1Cl (stereo not shown) [TCMDC-140019],97.11
10,CCCN1CCN(CCNc2c3ccccc3nc3ccccc23)CC1 [TCMDC-137549],102.5
11,N=C(N)c1ccc(NC(=O)c2cc(Sc3ccc(O)c(C(=O)Nc4ccc(C(=N)N)cc4)c3)ccc2O)cc1 [TCMDC-136287],-39.81
12,CC(Cc1ccc(OCCN2CCN(c3cccc(Cl)c3)CC2)cc1)NCC(O)c1cccc(Cl)c1 (stereo not drawn) [TCMDC-131533],18.65
13,NC1CCN(Cc2cccc(-c3ccc(-c4nc5ccc(F)cc5[nH]4)cc3)c2)C1 (stereo not shown) [TCMDC-133853],40.4
14,CC(C)Nc1nc(NC2CCCCC2)nc(N2CCCCCCC2)n1 [TCMDC-139688],-95.56
15,CC(Cc1ccc(CN2CCN(Cc3ccccc3)CC2)cc1)NCC(O)c1cccc(C(F)(F)F)c1 (stereo not drawn) [TCMDC-131534],42.03
16,CC(C)(C)OC(=O)N(Cc1cc(-n2nnnc2C(F)(F)F)ccc1O)[C@H]1CCCN(C(=O)OC(C)(C)C)[C@H]1c1ccccc1 [TCMDC-132022],-21.48
17,O=C(c1ccc([N+](=O)[O-])o1)N1CCN(c2nc3c(F)cc(F)cc3s2)CC1 [TCMDC-125149],102.2
18,CCc1cn2c3c(cc(C(=O)N[C@@H](Cc4ccccc4)[C@H](O)CNC4CC4)cc13)N(CC)S(=O)(=O)CC2 [TCMDC-135553],73.35
19,Cc1cccc2[nH]c(-c3cccc(-c4cccc(NC(=O)CNC(=O)c5ccc(O)cc5)c4)c3)nc12 [TCMDC-136818],-5.376
20,Cc1[nH]c2ccc(-c3ccc(N(C)C)cc3)cc2c(=O)c1Cl [TCMDC-136188],61.07
21,CCN(CC)CCN(Cc1ccc(-c2ccc(C(F)(F)F)cc2)cc1)C(=O)Cn1c(SCc2ccc(F)cc2)cc(=O)c2ccccc21 [TCMDC-140791],99.53
22,CCN(CCNc1nc(NCCc2cnc[nH]2)nc(N(CCC#N)Cc2ccccc2)n1)c1cccc(C)c1 [TCMDC-139258],-10.46

row,SMILES,% Inhibition [%]
1,NC1=NC2(CCCCC2)N(OCCCCCCCCNc2nc(N)nc(N)n2)C(N)=N1 [TCMDC-140517],6.685
2,Cc1ccccc1CNc1ccc2nc(N)nc(N)c2c1 [TCMDC-135439],74.86
3,COc1ccc(O)c(C(=O)NCCc2ccc(OC)c(-c3ccc(C(C)(C)C)cc3)c2)c1 [TCMDC-136183],40.96
4,Cc1cc(Nc2ccc(OCc3ccccc3Cl)cc2)c2cc(Cl)ccc2n1 [TCMDC-123799],-30.43
5,COc1cccc2cc(C(=O)N[C@@H](CC(C)C)C(=O)N[C@H](/C=N/N3C(=O)CN(Cc4ccccc4)C3=O)CCc3ccccc3)oc12 [TCMDC-136198],-10.77
6,COc1ccc(C=NNc2cc(C)nc3ccc(OC)cc23)c(OC)c1 [TCMDC-123955],105.7
7,COc1cc2c(cc1S(=O)(=O)c1ccc(NC(=O)c3ccc4ccccc4c3)cc1)CCN(C)CC2 [TCMDC-133792],8.081
8,O=C(Nc1cccc(CN2CCCN(Cc3ncc[nH]3)CC2)c1)c1cc2ccccc2s1 [TCMDC-141877],80.03
9,Cc1cc(N2CCCC2)nc(Nc2ccc(NC(=O)c3ccccc3)cc2)n1 [TCMDC-124713],-11.14
10,COc1ccc2nccc([C@@H](O)CN3CCC(NCc4cc5cc(C)ccc5s4)CC3)c2c1 [TCMDC-140682],12.73
11,CCN(CC)CCCC(C)Nc1cc(C)nc2cc(Cl)ccc12 (stereo not drawn) [TCMDC-124246],33.92
12,O=C(Nc1ccc(N2CCN(Cc3cccc(F)c3)CC2)cc1)c1cccs1 [TCMDC-134999],-0.3438
13,Cc1c(C(=O)C2CC2CN2CCC(N3CCCC3)CC2)sc2ccccc12 (stereo not shown) [TCMDC-132577],31.52
14,N#Cc1ccc(N2CCN(Cc3cccc(-c4ccc(-c5nc6cc(C(F)(F)F)ccc6[nH]5)cc4)c3)CC2)nc1.O=C(O)C(F)(F)F [TCMDC-133112],-19.5
15,CCCCNc1c(C(=O)OCC)c(C)nc2c1[nH]c1ccccc12 [TCMDC-131541],-37.58
16,Cc1cc(O)cc2c(C3CCN(CC4CCC(NC(=O)/C=C/c5ccccc5Cl)CC4)CC3)c[nH]c12 (stereo not shown) [TCMDC-139924],-46.01
17,N#Cc1cccc(NC(=O)Nc2ccc(-c3csc(-c4nc5ccccc5[nH]4)c3)cc2)c1 [TCMDC-133188],30.15
18,Cc1csc(-c2nc(NCc3cccnc3)ncc2-c2ccsc2)n1 [TCMDC-124841],9.704
19,Cc1cccc2[nH]c(-c3ccc(-c4ccc(NC(=O)NCc5cccc(F)c5)cc4)cc3)nc12 [TCMDC-133294],-5.117
20,O=C(/C=C/c1ccc(Cl)c(Cl)c1)N(Cc1ccccc1)C1CCC(CN2CCC(c3c[nH]c4ccccc34)CC2)CC1 (stereo not shown) [TCMDC-140359],26.1
21,Cc1cccc2nc(-c3ccc(-c4ccc(CN5CCCCC5CO)cc4)cc3)[nH]c12.O=C(O)C(F)(F)F (stereo not drawn) [TCMDC-133824],10.09
22,O=C(NCCCN1CCOCC1)c1ccc(-c2cccc(NC(=O)c3ccc(Cl)c(Cl)c3)c2)cc1 [TCMDC-133693],-20.47

row,SMILES,% Inhibition [%]
1,O=S(=O)(Nc1cccc(CCN2CCC(N3CCCCC3)CC2)c1)c1cccc(C(F)(F)F)c1 [TCMDC-134086],60.6
2,CC(C)NCC(O)Cn1c2ccc(Br)cc2c2cc(Br)ccc21 (stereo not shown) [TCMDC-124100],43.74
3,CN(CCN(C)CC(O)c1ccc(Cl)c(Cl)c1)CC(O)c1ccc(Cl)c(Cl)c1 (stereo not drawn) [TCMDC-141988],-33.12
4,CC(C)c1ccc(-c2nc3ncc(Cl)cc3[nH]2)cc1 [TCMDC-125093],64.2
5,Cc1ccc(CCNCC(O)c2cccc(C(F)(F)F)c2)cc1 (stereo not shown) [TCMDC-131447],15.63
6,O=S(=O)(NCCN1CCCC1)c1ccc(-c2ccc(CNCc3ccc(F)cc3)cc2)cc1 [TCMDC-132280],62.82
7,Cc1cccc2[nH]c(-c3ccc(-c4ccc(NC(=O)Nc5ccsc5)cc4)cc3)nc12 [TCMDC-133215],-35.23
8,COc1cc(Cc2cnc(N)nc2N)c2c(c1OC)OC(C)(C)C=C2 [TCMDC-138038],-2.785
9,CCN(CC)c1ccc2nc(N)nc(N)c2c1 [TCMDC-137860],-57.34
10,COc1ccc(CNCCCCCCCNCc2ccc(Cl)c(Cl)c2)cc1Cl [TCMDC-140366],13.21
11,Cc1cc(CN2C(=O)C(c3ccccc3)(c3ccccc3)N=C2N)c(C(F)(F)F)o1 [TCMDC-132305],6.087
12,NCC1CCCN1Cc1ccc(-c2cccc(-c3nc4ccc(C(F)(F)F)cc4[nH]3)c2)cc1 (stereo not shown) [TCMDC-132990],70.04
13,COc1ccccc1N=C1SC(=Cc2cn(CC(=O)N3CCCc4ccccc43)c3ccccc23)C(=O)N1C1CCCCC1 [TCMDC-124809],13.24
14,COc1cccc(NC(=O)[C@H](C(C)C)n2c(=O)[nH]c3ccccc3c2=O)c1 [TCMDC-125133],96.89
15,C[C@@H](COc1ccccc1)NCC(O)c1ccc([N+](=O)[O-])c(OCc2ccccc2)c1 (stereo partly shown) [TCMDC-132032],7.287
16,Cc1cc(C)c2nc(N3CCC(C(=O)NCCCN4CCC(N5CCCCC5)CC4)CC3)sc2c1 [TCMDC-124448],62.4
17,CCCCCc1cc(O)c2c(c1)OC(C)(C)CC2C1=CCN(Cc2cnc3ccccc3c2)CC1 (stereo not shown) [TCMDC-131418],-11.08
18,CC1CCN(CCCNc2ccc(C(=O)Nc3ccc(C(F)(F)F)cc3)cc2[N+](=O)[O-])CC1 [TCMDC-125683],88.85
19,Cn1cc(CN2CCCC(COC(c3ccc(F)cc3)c3ccc(F)cc3)C2)cn1 (stereo not drawn) [TCMDC-136043],-3.69
20,N#Cc1ccccc1Sc1ccccc1C(=O)Nc1ccc2ccccc2n1 [TCMDC-125464],33.3
